# Assay results as given in the supplement of paper PMC6853941.
# Tested on: MCF10A
# Test: perturbation Mahalanobis distance of morphological profile vs DMSO controls (Mahalanobis distance (SD units)); higher = stronger morphological change, active = 7 or more
# Conditions: screen batch: Batch1_Mahalanobis_Distance; 72 h
# Procedure: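 MCF10A cells were seeded onto drugs dispensed acoustically into 384-well plates, using one dose per drug chosen from its human peak plasma concentration, and incubated for 72 h at 37 °C. Cells were stained for DNA, tubulin and mitochondria and imaged; 78 CellProfiler features were extracted, plate-normalised and compared with DMSO wells.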
row,SMILES,perturbation Mahalanobis distance
1,C[C@]12CC[C@H]3[C@@H](CCC4=CC(=O)CC[C@@]43C)[C@@H]1CC[C@@H]2O [Testosterone] (0.17 µM),3.32 (inactive)
2,CC[C@@H](CO)NC(=O)[C@@H]1C=C2c3cccc4[nH]cc(c34)C[C@H]2N(C)C1 [Methylergonovine] (44 µM),2.29 (inactive)
3,CCC(C)C(C)(COC(N)=O)COC(N)=O (stereo not drawn) [Mebutamate] (144.2 µM),2.17 (inactive)
4,COC[C@@H](NC(C)=O)C(=O)NCc1ccccc1 [Lacosamide] (49.9 µM),3.59 (inactive)
5,O=C(O)CCCc1ccc(N(CCCl)CCCl)cc1 [Chlorambucil] (8.1 µM),2.75 (inactive)
6,NCC1(CC(=O)O)CCCCC1 [Gabapentin] (122.6 µM),2.06 (inactive)
7,O=[N+]([O-])O[C@H]1CO[C@H]2[C@@H]1OC[C@H]2O[N+](=O)[O-] [Isosorbide Dinitrate] (0.13 µM),2.18 (inactive)
8,CCN(C(C)=O)c1cccc(-c2ccnc3c(C#N)cnn23)c1 [Zaleplon] (1.6 µM),2.43 (inactive)
9,COc1cc2c(cc1OC)C1CC(=O)C(CC(C)C)CN1CC2 (stereo not drawn) [Tetrabenazine] (10 µM),4.2 (inactive)
10,CC(C)(O)C(=O)Nc1ccc([N+](=O)[O-])c(C(F)(F)F)c1 [Hydroxyflutamide] (27.1 µM),5.03 (inactive)
11,C[C@]12Cc3cn[nH]c3C[C@@H]1CC[C@@H]1[C@@H]2CC[C@@]2(C)[C@H]1CC[C@]2(C)O [Stanozolol] (62.7 µM),2.14 (inactive)
12,Cc1cccc([C@H](C)c2cnc[nH]2)c1C [Dexmedetomidine] (42 µM),2.48 (inactive)
13,NC(=O)CS(=O)C(c1ccccc1)c1ccccc1 (stereo not drawn) [Armodafinil] (27.1 µM),3.56 (inactive)
14,CN(C)C(=O)Oc1ccc[n+](C)c1 [Pyridostigmine  Bromide] (5.5 µM),2.83 (inactive)
15,CN1C[C@H](C(=O)N[C@]2(C)O[C@@]3(O)[C@@H]4CCCN4C(=O)[C@H](Cc4ccccc4)N3C2=O)C[C@@H]2c3cccc4[nH]cc(c34)C[C@H]21 [Dihydroergotamine] (74 µM),2.63 (inactive)
16,O=C1CC[C@@]2(O)[C@H]3Cc4ccc(O)c5c4[C@@]2(CCN3CC2CC2)[C@H]1O5 [Naltrexone] (0.44 µM),3.73 (inactive)
17,C[C@]12CC[C@H]3[C@@H](CC[C@@]45O[C@@H]4C(O)=C(C#N)C[C@]35C)[C@@H]1CC[C@@H]2O [Trilostane] (308.7 µM),3.36 (inactive)
18,NCC(CC(=O)O)c1ccc(Cl)cc1 (stereo not drawn) [Baclofen] (4.7 µM),1.93 (inactive)
19,NC1CC1c1ccccc1 (stereo not drawn) [Tranylcypromine] (7.5 µM),2.27 (inactive)

# Same assay, conditions: screen batch: Batch2_Mahalanobis_Distance; 72 h
row,SMILES,perturbation Mahalanobis distance
1,C[C@]12CC[C@H]3[C@@H](CCC4=CC(=O)CC[C@@]43C)[C@@H]1CC[C@@H]2O [Testosterone] (0.17 µM),3.14 (inactive)
2,CC[C@@H](CO)NC(=O)[C@@H]1C=C2c3cccc4[nH]cc(c34)C[C@H]2N(C)C1 [Methylergonovine] (44 µM),3.37 (inactive)
3,CCC(C)C(C)(COC(N)=O)COC(N)=O (stereo not drawn) [Mebutamate] (144.2 µM),3.78 (inactive)
4,COC[C@@H](NC(C)=O)C(=O)NCc1ccccc1 [Lacosamide] (49.9 µM),2.67 (inactive)
5,O=C(O)CCCc1ccc(N(CCCl)CCCl)cc1 [Chlorambucil] (8.1 µM),8.46 (active)
6,NCC1(CC(=O)O)CCCCC1 [Gabapentin] (122.6 µM),2.79 (inactive)
7,O=[N+]([O-])O[C@H]1CO[C@H]2[C@@H]1OC[C@H]2O[N+](=O)[O-] [Isosorbide Dinitrate] (0.13 µM),2.62 (inactive)
8,CCN(C(C)=O)c1cccc(-c2ccnc3c(C#N)cnn23)c1 [Zaleplon] (1.6 µM),3.38 (inactive)
9,COc1cc2c(cc1OC)C1CC(=O)C(CC(C)C)CN1CC2 (stereo not drawn) [Tetrabenazine] (10 µM),3.85 (inactive)
10,CC(C)(O)C(=O)Nc1ccc([N+](=O)[O-])c(C(F)(F)F)c1 [Hydroxyflutamide] (27.1 µM),4.63 (inactive)
11,C[C@]12Cc3cn[nH]c3C[C@@H]1CC[C@@H]1[C@@H]2CC[C@@]2(C)[C@H]1CC[C@]2(C)O [Stanozolol] (62.7 µM),3.12 (inactive)
12,Cc1cccc([C@H](C)c2cnc[nH]2)c1C [Dexmedetomidine] (42 µM),2.42 (inactive)
13,NC(=O)CS(=O)C(c1ccccc1)c1ccccc1 (stereo not drawn) [Armodafinil] (27.1 µM),2.45 (inactive)
14,CN(C)C(=O)Oc1ccc[n+](C)c1 [Pyridostigmine  Bromide] (5.5 µM),2.49 (inactive)
15,CN1C[C@H](C(=O)N[C@]2(C)O[C@@]3(O)[C@@H]4CCCN4C(=O)[C@H](Cc4ccccc4)N3C2=O)C[C@@H]2c3cccc4[nH]cc(c34)C[C@H]21 [Dihydroergotamine] (74 µM),3.4 (inactive)
16,O=C1CC[C@@]2(O)[C@H]3Cc4ccc(O)c5c4[C@@]2(CCN3CC2CC2)[C@H]1O5 [Naltrexone] (0.44 µM),3.37 (inactive)
17,C[C@]12CC[C@H]3[C@@H](CC[C@@]45O[C@@H]4C(O)=C(C#N)C[C@]35C)[C@@H]1CC[C@@H]2O [Trilostane] (308.7 µM),2.45 (inactive)
18,NCC(CC(=O)O)c1ccc(Cl)cc1 (stereo not drawn) [Baclofen] (4.7 µM),1.48 (inactive)
19,NC1CC1c1ccccc1 (stereo not drawn) [Tranylcypromine] (7.5 µM),3.55 (inactive)
